Measured values taken from paper PMC4336329 (PLoS ONE, 2015).
Out of some 310,000 compounds screened, about 14,000 (4.5%) showed an effect of 50% or more. The effect is printed as a negative number. The entries come from a sample that favours strong results as a whole.

target: human ether-à-go-go-related gene (hERG) potassium channel (human, UniProt Q12809); test: primary screen, population patch clamp on CHO cells stably expressing hERG; higher = less effect of the substance
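Note: peak tail current of the secondary pulse compared with the same well before compound.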

human ether-à-go-go-related gene (hERG) potassium channel, sequence (Q12809 whole entry, looked up): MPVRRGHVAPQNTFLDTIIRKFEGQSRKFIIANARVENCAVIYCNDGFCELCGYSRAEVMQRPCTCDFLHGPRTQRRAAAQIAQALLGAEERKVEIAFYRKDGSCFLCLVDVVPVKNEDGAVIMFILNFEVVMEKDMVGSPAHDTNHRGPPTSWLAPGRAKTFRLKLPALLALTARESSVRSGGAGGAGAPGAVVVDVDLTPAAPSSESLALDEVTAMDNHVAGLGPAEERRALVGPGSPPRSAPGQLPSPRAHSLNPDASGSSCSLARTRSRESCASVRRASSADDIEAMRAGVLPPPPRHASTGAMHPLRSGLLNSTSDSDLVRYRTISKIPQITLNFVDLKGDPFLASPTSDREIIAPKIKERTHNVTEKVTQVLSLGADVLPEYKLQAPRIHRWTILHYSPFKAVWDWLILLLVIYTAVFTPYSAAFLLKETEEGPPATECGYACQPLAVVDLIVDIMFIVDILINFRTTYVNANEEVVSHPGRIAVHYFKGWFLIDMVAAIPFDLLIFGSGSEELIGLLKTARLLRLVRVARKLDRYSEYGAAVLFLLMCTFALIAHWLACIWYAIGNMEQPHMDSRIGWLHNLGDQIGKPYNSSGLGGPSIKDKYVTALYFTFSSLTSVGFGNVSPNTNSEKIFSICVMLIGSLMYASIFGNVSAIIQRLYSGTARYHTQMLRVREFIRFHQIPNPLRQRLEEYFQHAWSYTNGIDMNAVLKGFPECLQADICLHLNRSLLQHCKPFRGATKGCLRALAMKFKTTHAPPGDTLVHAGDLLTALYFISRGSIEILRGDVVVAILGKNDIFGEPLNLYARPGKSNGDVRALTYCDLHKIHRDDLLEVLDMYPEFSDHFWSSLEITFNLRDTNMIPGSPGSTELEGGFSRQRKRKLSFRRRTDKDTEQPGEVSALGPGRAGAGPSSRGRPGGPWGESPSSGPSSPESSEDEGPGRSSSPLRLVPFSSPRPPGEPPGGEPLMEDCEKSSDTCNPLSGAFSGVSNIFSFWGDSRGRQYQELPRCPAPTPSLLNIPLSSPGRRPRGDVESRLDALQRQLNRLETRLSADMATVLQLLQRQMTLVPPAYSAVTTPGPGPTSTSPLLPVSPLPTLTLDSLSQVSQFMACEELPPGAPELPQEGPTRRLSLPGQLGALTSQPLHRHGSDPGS

SMILES | hERG current change (%, negative = inhibition) at 10uM [%]
CCOC(=O)c1c(NC(=O)CSc2nnc(C)s2)sc2c1CCC(C)C2 (centres unmarked) | 21.5
Cl.N=C(c1cccc([N+](=O)[O-])c1)N1CCCCCC1 | 2.26
CCOC(=O)c1ccc2cccc(C)n2c1=O | 3.05
CCOC(=O)C1(CCc2ccccc2)CCN(C(=O)CN2CCOC2=O)CC1 | 14.6
CCOc1ccc(C(=O)NC2CCCCCCC2)cc1 | 4.13
O=C(Nc1ccc(Cl)cc1)C(Cl)C(=O)c1ccccc1 (centres unmarked) | -3.81
CCCCCCSc1cc(-c2nc3cnccn3c2NCc2ccccc2)ccc1OC.O=C(O)C(F)(F)F | 0.374
Cc1cccc(CCNC(=O)Cn2ncc3c([nH]c4ccccc43)c2=O)c1 | 14.2
COC(=O)Cc1cc(=O)n(-c2nc3ccccc3[nH]2)[nH]1 | -23.3
COc1ccccc1Nc1nc(N)nc(CSC(=S)N2CCN(c3ccccc3)CC2)n1 | 6.86
CCOC(=O)N1CCN(C(=O)/C(=C/c2ccc(Br)cc2)NC(=O)c2ccc(OC)cc2)CC1 | -78.2
CCCCN(CC)Cc1ccc(CNC(=S)Nc2ccccc2F)o1 | -16.3
CC(=O)Nc1cc(NC(=O)C2C3C=CC(C3)C2C(=O)O)ccc1Cl (centres unmarked) | 14.5
CC1CCN(C(=O)CSCC(=O)Nc2nc(-c3cccs3)cs2)CC1 | -20.6
CC(C)(C)/C=N/NC(=O)CNC(=O)c1ccc2c(c1)OCCO2 | 15.6
O=C(NCCCn1ccnc1)/C(=C\c1cccs1)NC(=O)c1ccccc1 | -69
O=C1C2C3C=CC(C4CC34)C2C(=O)N1c1cc(Cl)ccn1 (centres unmarked) | 2.55
CSc1ccc(/C=C2\C(=N)N3N=C(CC(=O)N4CCOCC4)SC3=NC2=O)cc1 | 14.2
O=C(CN1CCN(Cc2ccccc2)CC1)Nc1cccc(Br)c1 | -51.7

SMILES | hERG current change (%, negative = inhibition) at 10uM [%]
COc1ccc(C2=CSC3=NCCN23)cc1Cl | -2.92
Cc1cc(Cl)ccc1OC(C)C(=O)Nc1ccc([N+](=O)[O-])cn1 (centres unmarked) | -75.9
Cc1c(OCC(=O)NCC(O)c2ccccc2)ccc2c3c(c(=O)oc12)CCC3 (centres unmarked) | -8.23
CCOC(=O)C1CN(S(=O)(=O)c2ccc(C)cc2)c2cc(S(=O)(=O)CC)ccc2O1 (centres unmarked) | -41
COc1cccc(N2CCN(CC(=O)Nc3ccccc3C(=O)NCCc3ccccc3)CC2)c1 | 89.9
Cc1ccc(-n2c3c(cc(C(=O)NCC(=O)c4ccccc4)c2=O)C(=O)CCC3)cc1 | 10.2
Cc1c(OC(C)C(=O)NC2CC(C)(C)NC(C)(C)C2)ccc2c3c(c(=O)oc12)CCC3 (centres unmarked) | 12.5
Cc1ccccc1C(=O)N1CCC(C(=O)N(C)CC(=O)Nc2cccc(F)c2)CC1 | 12.4
O=C(COc1cccc2c1CCN(Cc1ccccc1)C2=O)NCc1ccco1 | -70.3
Cc1ccc(/C=C2\SC(=S)N(CCC(=O)NNS(=O)(=O)c3ccc(C)cc3)C2=O)cc1 | 28.8
CCCN1CNC(=S)N(CCc2ccccc2)C1 | 8.83
CCOc1ccc(S(=O)(=O)Nc2cc(OC)c(OC)cc2C(=O)O)cc1 | 3.94
Cc1cc(OCC(=O)N[C@H](C(=O)O)c2ccccc2)c2c3c(c(=O)oc2c1)CCC3 | 12.1
CC1=CC(C)(C)N(C(=O)c2ccccc2)c2ccccc21 | -8.02
CCn1cc(C(=O)N2CCCC(N3CCN(c4cccc(C(F)(F)F)c4)CC3)C2)cn1 (centres unmarked) | -29.2
COc1ccc(C(=O)Nc2ccc(N3CCN(C(=O)c4ccccc4)CC3)cc2)cc1[N+](=O)[O-] | -67.2
CCOc1ccc(S(=O)(=O)N2CCN(C(=S)NCc3ccccc3)CC2)cc1 | -18.2
CCCCCc1cc(=O)oc2c(C(CCN3CCCCC3)c3cc(OC)c(OC)c(OC)c3)c(OC)cc(OC)c12 (centres unmarked) | -74.6
Cl.O=C(NCCCn1ccnc1)c1ccc(N2CCCCCC2)c([N+](=O)[O-])c1 | -64

SMILES | hERG current change (%, negative = inhibition) at 10uM [%]
CCCCOc1ccc(C2=CSC3=NCCN23)cc1[N+](=O)[O-] | -71
O=C(CN1CCN(S(=O)(=O)c2ccc(F)cc2)CC1)NC1CCCC1 | -8.45
O=C(NC(Cc1c[nH]c2ccccc12)c1nnc2n1CCCCC2)c1ccccc1 (centres unmarked) | 18.7
Cn1c(=O)c2c(nc(CN3CCOCC3)n2CCc2ccccc2)n(C)c1=O | 7.53
COCCCNCCCOc1ccc(Cl)cc1C(C)(C)C | -57.5
CC1=C(C(=O)OCC(Br)(Br)Br)C(c2cccc([N+](=O)[O-])c2)NC(=O)N1CCCC(=O)O (centres unmarked) | -3.03
CCOC(=O)Cn1c(C)nc2c(C(=O)OCC)sc(C)c2c1=O | -5
Cc1cc(NS(=O)(=O)c2ccc(NC(=O)c3c(F)c(F)c(F)c(F)c3F)cc2)nc(C)n1 | 4.63
O=C(CCNC(=O)c1ccc(Br)cc1)Nc1cccc(S(=O)(=O)N2CCCCC2)c1 | -36.1
COc1ccc(/C=N/OCC(=O)N2CC3(C)CC2CC(C)(C)C3)cc1 (centres unmarked) | -56
CC(=O)N1CCN(Cc2nc(C(c3ccccc3)c3ccccc3)no2)CC1 | 10.8
O=C(c1cccc(Br)c1)N1CCN(C(=O)N2CCOCC2)CC1 | 10.4
CN(C)CCCn1c(=O)n(CCc2ccccc2)c(=O)c2c3c(sc21)CCCCC3 | -70.4
COc1ccc(S(=O)(=O)Cc2ccc(C(=O)N3CCN(c4cccc(C)c4C)CC3)o2)cc1 | -30.6
COc1ccccc1OC(=O)c1ccc2nsnc2c1 | 8.28
Cc1ccc(-c2nnc3c4ccccc4c(C)nn23)cc1S(=O)(=O)N1CCN(CCO)CC1 | -32.9
CCOC(=O)N1CCN(c2ccc(O)cc2)CC1 | 15.6
CCCCC1=CC2=CC(=O)C(C)(OC(=O)CC)C(=O)C2=CN1Cc1ccccc1 (centres unmarked) | -42.9
